Source: PubChem BioAssay
Hits are enriched below; roughly 3.8% of the tested compounds scored in any of these assays.
TIM10 inh: inhibits growth of TIM10 yeast strain; hit rate 1.4% among 330,000; inhibition, % at 10 µM; S. cerevisiae TIM10 strain growth, BacTiter-Glo luminescence, 24 h; AID 463195;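 active means inhibition of 40% or more at the single tested concentration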;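 further: wild-type TIM10 isogenic control strain grown at permissive 25 °C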
tim23-1 inh: inhibits growth of tim23-1 mutant yeast; S. cerevisiae tim23-1 growth, BacTiter-Glo luminescence, 24 h; hit rate 1.3% among 330,000; inhibition, % at 20 µM; AID 463212;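 active means growth inhibition of the mutant yeast at or above 50%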;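 further: temperature-sensitive mutant grown at 25 °C; plate controls were DMSO-treated mutant yeast for no effect and medium wells lacking yeast for full effect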
PfHsp90 yeast 2: growth inhibition of yeast expressing Plasmodium Hsp90. S. cerevisiae expressing PfHsp90, BacTiter-Glo ATP, 48 h; yeast lacking PDR1 and PDR3 efflux regulators. inhibition, % at 9.4 µM. hit rate 0.32% among 310,000. AID 504621;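 active means every replicate shows inhibition above about 80%, whatever the replicate mean, limit read from the data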;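 further: 0% = DMSO neutral controls and 100% = 20 µM radicicol positive controls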
tim10-1 inh: tim10-1 yeast growth inhibition; S. cerevisiae tim10-1 ts strain growth, BacTiter-Glo, 24 h; inhibition, % at 20 µM; hit rate 2.2% among 330,000;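 active means inhibition of at least 40%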;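 further: mutant grown at 25 °C; 0% = DMSO wells with yeast and 100% = wells holding no yeast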
Beta2AR agonist: human beta-2 adrenergic receptor agonism by FAP; P07550; Am2.2-beta2AR cells, FAP receptor internalization, flow cytometry; response, % (no concentration beside the values); hit rate 0.43% among 340,000;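 active means response above a set limit, near 3 SD of response in nonfluorescent compounds, cut at about 42% in these data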
Target sequence (P07550 whole entry, looked up): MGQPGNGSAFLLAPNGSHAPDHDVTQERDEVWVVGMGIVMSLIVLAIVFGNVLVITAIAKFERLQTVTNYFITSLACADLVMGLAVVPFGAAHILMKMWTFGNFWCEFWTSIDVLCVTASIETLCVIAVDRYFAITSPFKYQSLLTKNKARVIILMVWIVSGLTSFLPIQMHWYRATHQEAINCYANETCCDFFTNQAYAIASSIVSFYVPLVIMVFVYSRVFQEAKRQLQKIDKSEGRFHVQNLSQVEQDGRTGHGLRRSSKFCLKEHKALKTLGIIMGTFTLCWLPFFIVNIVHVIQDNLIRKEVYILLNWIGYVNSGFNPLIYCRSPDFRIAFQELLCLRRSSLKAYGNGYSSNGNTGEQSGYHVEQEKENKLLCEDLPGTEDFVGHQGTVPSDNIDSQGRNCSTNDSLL
TIM10 conf: confirmation of TIM10 yeast growth inhibitors | AID 463215 | inhibition, % at 10 µM | shares compounds with TIM10 inh | hit rate 63% among 4,600 | S. cerevisiae tim10 strain growth, BacTiter-Glo luminescence, 24 h;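 active means inhibition of yeast growth at or above a set limit in either of two replicates at 10 µM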;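 further: this counterscreen used the strain with wild-type TIM10; 0% = yeast with DMSO and 100% = medium wells lacking yeast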
Active calls of the source: *; x = not tested or not shown.

SMILES | TIM10 inh | tim23-1 inh | PfHsp90 yeast 2 | tim10-1 inh | Beta2AR agonist | TIM10 conf
CC(C)c1ccc(NC(=O)Cc2cn(C)c3ccccc23)cc1 | 47* | 33 | -14 | 26 | 27 | 32*
Cc1c(-c2ccc(Br)cc2)nc2ccccn12 | -3 | 25 | 18 | -14 | -15 | x
CCC(C)c1ccccc1N1CC(C(=O)Nc2ccc(C)c(S(=O)(=O)N3CCOCC3)c2)CC1=O (centres undefined) | 17 | 7 | x | 14 | 6 | x
CN(C)S(=O)(=O)c1ccc(C(=O)NCCC(=O)N2CCCC2)cc1 | -3 | 21 | 23 | 20 | -1 | x
CCCc1nn(C)c(C(=O)Nc2ccc(C)c(C)c2)c1Cl | -10 | 3 | -12 | 0 | 0 | x
O=C(O)C1CCc2nc(NCc3ccccc3)nc(NCc3ccccc3)c2C1 (centres undefined) | x | x | 19 | x | -7 | x
COc1ccc([N+](=O)[O-])cc1NS(=O)(=O)c1cc(C(=O)N2CCN(C)CC2)ccc1OC | -8 | -8 | x | -9 | -3 | x
Clc1c(-c2ccccc2)nc2ccccn12 | 97* | 6 | 4 | 2 | 8 | 6
CCC/C(=C1/c2ccccc2C(=O)N1c1ccccc1)c1ccc2[nH]ccc2c1 | 13 | 6 | 22 | 10 | -7 | x
O=c1c2c3c(sc2ncn1/N=C/c1cccnc1)CCCC3 | 20 | 44 | -12 | 39 | -8 | x
CCN1c2ccccc2-c2nc3ccccc3n2C1c1ccco1 (centres undefined) | 40* | 35 | -14 | 30 | 0 | 35*
CC(C)C(=O)NNC(=O)CN1CCN(c2nc(-c3ccccc3)cs2)CC1 | 11 | 3 | x | 11 | -1 | x
COc1ccc(NC(=O)c2csc(Cc3ccc(Cl)cc3)n2)cc1 | 20 | 22 | 26 | 7 | -4 | x
O=C(Cn1cnc2scc(-c3ccc(F)cc3)c2c1=O)NCC(c1ccco1)N1CCCC1 (centres undefined) | -4 | -2 | 28 | -3 | -1 | x
CCC1C(c2ccccc2)N(C)C(c2ccccc2)CC1(O)c1ccccc1 (centres undefined) | 44* | 32 | -28 | 39 | 24 | 34*
C[n+]1c2n(c3ccccc31)N=C(c1ccccc1)CS2 | 12 | 6 | 5 | -7 | -16 | x
O=c1[nH]c(C(F)(F)F)nc2ccc3ccccc3c12 | -8 | 13 | -36 | -14 | -4 | x
COc1cc(C(=O)NCCNC(=O)C2CCCNC2=O)cc(OC)c1OC (centres undefined) | 40* | 11 | 24 | 10 | 4 | -12
Cc1ccccc1NC(=O)NC1(C(=O)NCc2ccco2)CCCCC1 | 8 | -2 | 8 | -16 | 2 | x
N#C/C(=N\Nc1cc(Cl)cc(Cl)c1)c1nnc2n1CCCCC2 | 41* | 13 | x | 35 | -22 | 28
CCN(CC)CCOc1ccc2c(c1)C(=NO)c1cc(OCCN(CC)CC)ccc1-2 | -14 | -10 | -21 | -14 | 15 | x
COc1cc(NC(=O)c2ccccc2)cc(OC)c1 | 68* | 43 | -4 | 23 | -7 | 46*
Cc1ccc(S(=O)(=O)Cc2cc(F)c([N+](=O)[O-])cc2[N+](=O)[O-])cc1 | 89* | -8 | 73 | 29 | 28 | 68*
Cn1c(=O)c2[nH]c(Cc3cccc4ccccc34)nc2n(C)c1=O | x | x | -9 | x | 1 | x
C=CCn1c(-c2csc3c2CCC(C)C3)n[nH]c1=S (centres undefined) | 43* | 27 | -10 | 30 | -19 | -3
SMILES | TIM10 inh | tim23-1 inh | PfHsp90 yeast 2 | tim10-1 inh | Beta2AR agonist | TIM10 conf
O=C(CNc1ccc(F)cc1)N/N=C/c1c(O)ccc2ccccc12 | 44* | 39 | -3 | -8 | 8 | 42*
c1ccc(Cc2nn3c(C4COc5ccccc5O4)nnc3s2)cc1 (centres undefined) | 10 | 41 | -15 | -19 | 15 | x
CCOC(=O)c1c(N)sc2c(OCC)c(Br)ccc12 | 41* | 47 | 25 | 30 | -17 | 23
CCCn1cnc2cc(NC(=O)c3cccs3)ccc21 | 61* | 49 | -2 | 24 | -18 | 42*
O=C(N/N=C/c1ccc([N+](=O)[O-])cc1)c1cc(C2CC2)[nH]n1 | 51* | 23 | -16 | 36 | -4 | 56*
S=C1SCN(Cc2ccccc2)CN1Cc1ccccc1 | 2 | 16 | -18 | 11 | 0 | x
COc1ccc(CN2CCC(Oc3cc(C(=O)NC4CC4)ccc3OC)CC2)c(O)c1 | 83* | 0 | 2 | -10 | -16 | 0
C=CCn1c(N/N=C/c2ccc(O)cc2)nc2ccccc2c1=O | 45* | 43 | 5 | 38 | -8 | 32*
Cc1cc(N2CCOCC2)nc2ccc(NC(=O)CCC(=O)N3CCN(c4cccc(C(F)(F)F)c4)CC3)cc12 | 3 | 36 | -8 | 28 | 2 | x
CN1CCN(C(=O)c2cc(COc3ccc(F)cc3Cl)on2)CC1c1ccccc1 (centres undefined) | 38 | 46 | 72 | 36 | 1 | x
COc1ccc(NC(=O)/C=C/c2c(Cl)nc3ccccn23)cc1 | 13 | 1 | 10 | 28 | -10 | x
CCN(CC)CCN(C(=O)c1ccc2c(c1)CCCC2)c1nc2c(C)cccc2s1 | 40* | 48 | 4 | 39 | 3 | 12
CCCCCCC(=O)NNC(=O)c1c(O)c2ccccc2n(CCC)c1=O | 46* | 4 | x | 3 | -3 | -12
COc1cnc(-c2ccccn2)nc1Oc1cccc(Cl)c1 | 46* | 44 | 1 | 39 | 1 | 49*
CCOC(=O)CCCCCN1C(=O)c2cccc3cccc(c23)C1=O | -8 | 17 | -1 | -25 | 4 | x
COc1ccc(S(=O)(=O)N2CCOCC2)cc1NC(=O)c1ccc(S(=O)(=O)N(C)c2ccccc2OC)cc1 | x | x | x | x | 14 | x
CN1/C(=C\C(=O)c2cccnc2)C(C)(C)c2ccccc21 | 3 | 23 | -30 | 28 | -1 | x
CCN1C/C(=C/c2ccc(OC)c(O)c2)C(=O)/C(=C/c2ccc(OC)c(O)c2)C1 | 50* | 40 | 10 | 27 | 5 | 45*
CCNc1ccc(Br)cc(C(=O)/C=C/c2ccccc2Cl)c1=O | 45* | 27 | x | 39 | -96 | 17
Cc1ccc(C(=O)N2CC3(C(C)C)CN(C(=O)c4ccc(C)cc4)CC(C(C)C)(C2)C3=O)cc1 | 44* | 20 | -9 | 38 | -3 | 5
O=C(CSc1ccc(S(=O)(=O)N2CCCC2)cn1)Nc1ccc([N+](=O)[O-])cc1C(F)(F)F | x | x | 13 | x | -5 | x
Oc1cccc(/C=N/n2c(C3CCCCC3)n[nH]c2=S)c1 | 9 | 26 | 27 | 32 | 0 | x
CCCOc1ncnc2c1[nH]c1ccccc12 | 48* | 34 | 32 | 2 | 0 | 31*
Cc1ccc(C)c(NC(=S)NCCc2ccc(F)cc2)c1 | 35 | 24 | -17 | 33 | 7 | x
